Screening data from PubChem BioAssay.
IMPase cell inh: IMPase inhibition in cells. AID 901. 120,000 tested, under 10 active. CHO-M1 cells, IP1 accumulation, HTRF TR-FRET ratio. P97697. inhibition (IP1 accumulation), % at 46.1 µM; active = well fitted curve in the direction sought with a large enough effect in the signal ratio, not every such curve was filed as active; inconclusive = small, poorly fitted or top-dose-only effect, or a change in a side signal; inactive = no such curve, though single readings can be large or run the other way; the % refers to the signal ratio;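 also: cells stimulated with carbachol in lithium chloride buffer; plate controls were DMSO basal wells for no effect and reference inhibitor wells for full effect; higher means more IMPase inhibition seen as more IP1 and lower FRET ratio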
Target sequence (P97697 whole entry, looked up): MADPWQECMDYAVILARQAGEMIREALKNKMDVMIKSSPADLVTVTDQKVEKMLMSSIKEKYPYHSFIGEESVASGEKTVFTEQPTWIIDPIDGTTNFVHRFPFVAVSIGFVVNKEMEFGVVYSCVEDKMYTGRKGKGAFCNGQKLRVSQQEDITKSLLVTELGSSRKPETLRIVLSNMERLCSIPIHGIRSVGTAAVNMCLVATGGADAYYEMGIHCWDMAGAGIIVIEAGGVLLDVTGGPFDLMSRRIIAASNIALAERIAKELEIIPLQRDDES
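Seeded CHO-M1 cells were dosed with compound at up to 46 uM, stimulated with carbachol for 30 min, then lysed in IP-One detection reagents. Higher IP1 lowers the TR-FRET signal.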
LMNA splice mod: changes lamin A minigene splicing in HeLa cells. HeLa LMNA splicing GFP/RFP minigene ratio, 48 h. Potency, µM (top dose mostly 46.1 µM), for inactives: at the top dose ratio change, negative = inhibition, most hits filed as inhibitors. 200,000 tested, 0.01% active. AID 1487; active = well fitted inhibition curve with a large enough effect in the signal ratio, with a control signal flat, not every such curve was filed as active; inconclusive = small, poorly fitted or top-dose-only effect, or effect the other way, or a change in a side signal; the % refers to the signal ratio; also: potency is read from the fitted curve at half-maximal effect
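S3 HeLa stable clones carrying a lamin A-EGFP splicing minigene plus DsRed2 were seeded at 600 cells/well in Opti-MEM with 2% FBS, pin-dosed and incubated 48 h at 37°C. Acumen cytometry (488 nm) gave the GFP/RFP total-intensity ratio.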
PNC inhibitor: blocks assembly of the perinucleolar compartment | activity change (PNC), negative = inhibition, % at 10 µM | PC3M PTB-GFP, PNC prevalence imaging, 16 h; hits give low values | 140,000 tested, 3.1% active;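 active = readout at or below -70, meaning at least 70% loss of cells showing the perinucleolar compartment, a nuclear body marking cancer cells; inconclusive = readout between -30 and a set limit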;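 also: plate controls were DMSO wells for no effect and camptothecin positive control wells for full effect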
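PC3M cells stably expressing PTB-GFP, 750–1000 cells/well, treated 16 h at 37 °C with compound (23 nl of library stock), in duplicate. After paraformaldehyde fixation and Hoechst stain, imaged at 20x; PNC prevalence scored by image analysis.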
* marks the source's active call; other numbers are inactive results; u = inconclusive; x = no result given; [ ] = remark or other dose. This excerpt belongs to a sample that is enriched for hits. Unless noted, % is scaled to controls: 0 for no effect and ±100 for the full control effect.

SMILES	IMPase cell inh	LMNA splice mod	PNC inhibitor
CCOC(=O)c1cc(NC(=O)Nc2ccccc2Cl)c(C)nc1C	x	28%[46 µM]	x
CCCCCCN1N=C(C)C(C(=O)c2ccc(Cl)cc2)C1=O (stereo not given)	2	-21%	-3
Fc1c(F)c(F)c(CSc2nc3ccccc3[nH]2)c(F)c1F	-1	14%	41
Cc1ccc(C(c2nnnn2CC2CCCO2)N2CCN(C)CC2)cc1 (stereo not given)	x	3%[46 µM]	x
N#Cc1ccccc1NC(=O)Cn1cnc2onc(-c3cccc(F)c3)c2c1=O	x	4%[46 µM]	x
CCOC(=O)N1CCN(S(=O)(=O)c2cccs2)CC1	8	7%	47
Cc1ccc(-c2nnn(CC(=O)Nc3ccc(S(=O)(=O)N4CCC(C)CC4)cc3)n2)cc1	12	16%	-23
COC(=O)c1ccc(Cl)cc1NC(=O)/C=C/c1ccc(C)o1	x	17%	-124*
O=CN1CCN(C2CC(=O)N(c3ccc(Br)cc3)C2=O)CC1 (stereo not given)	-7	11%	-86*
Cc1ccc(S(=O)(=O)NCCCOC(=O)Nc2ccncc2)cc1	-10	u	u
Cc1ccc(OCc2nnc(NC(=O)c3ccco3)s2)cc1	-5	-5%	u
Cc1ccc(C)c(Nc2ncnc(N)c2[N+](=O)[O-])c1	x	u	-124*
COCCn1c(SCC(=O)Nc2ccccc2C)nc2c(oc3ccccc32)c1=O	-4	-4%	4
CC(C)(C)C(=O)Nc1ccccc1C(=O)NCc1ccco1	-1	u	-138*
COc1cc(NC(=O)c2ccc(C)c(Cl)c2)ccc1NC(=O)c1cc2ccccc2o1	0	x	x
O=C1C=C(c2ccccc2)OC(=O)C1C(=O)c1ccccc1 (stereo not given)	-9	-8%	-100*
CCOC(=O)CCCOC(=O)c1ccc(S(=O)(=O)N(C)C)cc1	-5	-5%	-100*
Cc1cc(=O)oc2cc(OCc3ccc(C(=O)OCC(=O)Nc4ccc(N(C)C)cc4)cc3)ccc12	x	-9%[9.22 µM]	x
Cc1ccc(N(C)C(=O)c2noc3c2CCCCC3)cc1C	x	-6%[46 µM]	x
CN(C)c1ccc(NC(=O)CSc2nc3ccccc3c(=O)n2C2CCCCC2)cc1	7	u	-9
OC(COc1ccccc1)CN1C2=NCCCN2c2ccccc21 (stereo not given)	8	5%	0
O=C(NC1=NCCS1)c1ccccc1OCc1ccccc1Cl	x	-6%[46 µM]	x
Cc1ccccc1NC(=O)C1CCN(c2cnccn2)CC1	-1	-1%	14
Cc1c(NC(=O)COC(=O)c2ccc[nH]c2=O)c(=O)n(-c2ccccc2)n1C	0	-1%	-4
Cc1cc(S(=O)(=O)N2CCN(c3c(C)cccc3C)CC2)ccc1F	16	u	-8
SMILES	IMPase cell inh	LMNA splice mod	PNC inhibitor
COc1ccccc1NC(=O)CNC(=O)c1ccccc1	-2	3%	18
COc1ccc(OC)c(S(=O)(=O)N2CCC(C(=O)N3CCN(Cc4ccccc4)CC3)CC2)c1	-4	-15%	-80*
COc1ccnc(CSC(N)=Nc2ccccc2C(F)(F)F)c1	x	-9%	10
O=C(NC1CCCCC1)Sc1ccc(Cl)cc1	3	8%	24
CCOC(=O)c1ccccc1NC(=O)N1CCCN(S(=O)(=O)c2ccc3c(ccn3CC)c2)CC1	x	-6%[46 µM]	x
Cc1c(Cl)cccc1NC(=S)N(Cc1cccs1)C1CCCC1	x	-14%[46 µM]	x
Cc1ccc(OCc2nnc(NC(=O)c3ccco3)s2)c(C)c1	15	1%	-107*
CCCN1Cc2cccc(C(=O)Nc3ccc4c(c3)OCCO4)c2C1=O	4	1%	-106*
CCc1cccc2c(C(=O)CSc3nncn3-c3ccccc3OC)c[nH]c12	-5	0%	-13
CCOc1ccc(OCC)c(NC(=O)C2CCN(S(=O)(=O)c3cnc[nH]3)CC2)c1	9	4%	-9
CC1C/C(=C\c2cccnc2)C(=O)/C(=C/c2cccnc2)C1 (stereo not given)	x	u	-116*
C/C(=N\NC(=O)c1cc(-c2cccnc2)nc2ccccc12)c1ccc(O)cc1O	x	u	-92*
Cc1ccc(S(=O)(=O)N(CC(=O)N2CCN(c3ccccc3F)CC2)C2CCCCC2)cc1	11	u	35
Cc1cccc(N2C(S)=C(C#N)C(=O)NC2c2cccs2)c1 (stereo not given)	-6	-7%	-84*
O=C1CCCC2=C1C(c1ccc(Cl)cc1)N1C(=O)CCSC1=N2 (stereo not given)	13	-14%	-100*
CC(NC(=S)N1CCOCC1)c1ccccc1 (stereo not given)	x	-5%	-121*
CCOc1cc(NC(=S)NCC2CCCO2)c(OCC)cc1NC(=O)C1CC1 (stereo not given)	x	-12%[46 µM]	x
CCCCC[C@H](O)/C=C/[C@@H]1[C@@H](CCCCCCC(=O)O)[C@@H](O)C[C@H]1O	x	u	9
Cc1cccc(-c2nc(=S)c3c(n2Cc2ccco2)CCCC3)c1	-13	-9%	u
Cc1cccc(-c2nc(CCNC(=O)c3ccccc3Br)cs2)c1	x	0%[46 µM]	x
